Results taken from PubChem BioAssay AID686978 (National Center for Advancing Translational Sciences (NCATS), 2013).
The whole screen tested about 420,000 compounds, of which about 64,000 (15%) were called active. Another 27% or so got no clear call; they are omitted. These entries were drawn from the full list. Unmarked numbers belong to inactive results. Calls follow the shape of the dose curve; as a rule, active = well fitted inhibition curve with a large enough effect; inconclusive = small, poorly fitted or top-dose-only effect; inactive = flat fitted curve, though single readings scatter.

experiment: qHTS for Inhibitors of human tyrosyl-DNA phosphodiesterase 1 (TDP1): qHTS in cells in absence of CPT; conditions: DT40 Tdp1-/- hTDP1 cells, no CPT, ATP luminescence, 48 h; activity change, negative = growth inhibition: at 46.2 µM (top of the series); also: nearly all actives have a fitted effect of over 55% in size
How it was run: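 Compound effects on proliferation are scored in DT40 Tdp1-/-;hTDP1 cells in the absence of CPT. ATP levels (CellTiter-Glo luminescence) are recorded after a ≥48 hr, 37 °C incubation.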
% is scaled to controls: 0 for no effect and ±100 for the full control effect; potency is read from the fitted curve at half-maximal effect.

| Structure (SMILES) | activity change, negative = growth inhibition [%] | Potency |
| --- | --- | --- |
| O=C(CCN1C(=O)c2ccccc2C1=O)NCCCn1ccnc1 | -7.45 |  |
| COC(=O)CNC(=O)c1ccccc1F | -46.9 |  |
| COC(=O)C1=C(C)NC(=O)CC1c1ccccc1OC (stereo unspecified) | -10.2 |  |
| Cc1ccc(S(=O)(=O)N2[C@@H](c3ccccc3F)C(C(=O)O)=CC[C@H]2c2ccc(Cl)cc2)cc1 | -17.6 |  |
| O=C(CSc1n[nH]c(-c2ccccc2)n1)N1CCCCC1 | -7.63 |  |
| O=C(NCCc1c[nH]c2ccccc12)C(=O)NCC1CCCO1 (stereo unspecified) | -19.7 |  |
| CC(=O)N1CCc2cc(Br)cc(S(=O)(=O)CCC(=O)Nc3c(C)n(C)n(-c4ccccc4)c3=O)c21 | -7.36 |  |
| Nn1c(SCC(=O)Nc2ccc3c(c2)CCC3)nnc1C1CC1 | -9.41 |  |
| O=C(NCCC1=CCCCC1)c1ccc(-n2cncn2)cc1 | 10.9 |  |
| O=C(NCCCc1ccccc1)C1CCC(CNc2c(N3CCCCC3)c(=O)c2=O)CC1 (stereo unspecified) | -14.4 |  |
| COC(=O)c1cccc(N2C(=O)C3C4C=CC(CC4)C3C2=O)c1 (stereo unspecified) | -0.408 |  |
| COCCN(C(=O)C(C)C)c1nnc(-c2ccc(C(C)(C)C)cc2)s1 |  | 20.6 µM (active) |
| CC1CCCN(C(=O)CN2C(=O)c3ccccc3S2(=O)=O)C1 (stereo unspecified) | -10.2 |  |
| c1ccc2c(c1)CSc1sccc1C2=C1CCNCC1 |  | 16.4 µM (active) |
| Cc1noc(C)c1C(=O)OC(C)C(=O)Nc1ccc2c(c1)OCO2 (stereo unspecified) | -20.5 |  |
| C=CCn1c(=O)c(C(=O)Nc2ncccc2O)c(O)c2ccccc21 | -18.9 |  |
| COc1ccc(CCNC(=O)NS(=O)(=O)c2ccc(C)cc2)cc1OC | -5.03 |  |
| O=C(Cn1ncc2c3ccccc3n(Cc3ccccc3)c2c1=O)NC1CCCCCC1 |  | 3.66 µM (active) |
| CCOC(=O)c1ccc(NC(=O)Cn2cc(S(=O)(=O)Cc3ccccc3F)c3ccccc32)cc1 | -26.3 |  |
| c1ccc(-c2csc(N3CCc4ccccc4C3)n2)cc1 | -1.48 |  |
| Cc1ccc(N=C2SCCCN2C(=O)c2cccc(N3C(=O)CCC3=O)c2)cc1Cl | -7.58 |  |
| Cc1cc(C)c(NC(=O)C[N+](C)(C)CC(O)COc2cccc3ccccc23)c(C)c1 (stereo unspecified) |  | 18.4 µM (active) |
| O=C(CN1CCN(Cc2ccc(F)cc2Cl)C1=O)NCc1cccs1 | -14.6 |  |
| CC(=O)Nc1ccc(NC(=O)CSCc2cnn(-c3ccccc3)c2-n2cccc2)cc1 | -14.5 |  |
| CCOC(=O)c1c(C)oc2nc(C)nc(Nc3ccc(CC)cc3)c12 | -30.4 |  |
| Cc1ccc(CNS(=O)(=O)c2ccc(-c3cc(C(F)(F)F)on3)s2)cc1 | -19.5 |  |

| Structure (SMILES) | activity change, negative = growth inhibition [%] | Potency |
| --- | --- | --- |
| Cc1cc(OC(C)C(=O)NC2CC(C)(C)NC(C)(C)C2)c2c(C)cc(=O)oc2c1 (stereo unspecified) | 3.08 |  |
| COC(=O)CN1C(=S)N(c2ccccc2)C(=O)C1CC(=O)Nc1ccc(Cl)cc1 (stereo unspecified) | -25.1 |  |
| CCC(c1nnnn1Cc1ccco1)N(CCc1ccccc1)Cc1cc2ccc(OC)cc2[nH]c1=O (stereo unspecified) |  | 29.1 µM (active) |
| COc1ccc(N(CC(=O)NCCSCc2cccc(Cl)c2)S(C)(=O)=O)cc1 | -10.8 |  |
| O=C(NC(=O)N1CCSCC1)c1c(Cl)cccc1Cl | -12 |  |
| COc1cccc(NC(=O)C2CCCN(c3ncnc4c3nc3n4CCCCC3)C2)c1 (stereo unspecified) |  | 20.6 µM (active) |
| O=C(CCNS(=O)(=O)c1ccccc1C(F)(F)F)NCc1ccc2c(c1)OCO2 | -0.322 |  |
| CCC(=O)Nc1ccc(C(=O)Nc2ccc3c(c2)C(=O)N(CC2CCCO2)C3=O)cc1 (stereo unspecified) | -10.2 |  |
| COc1cc(C2CC(=O)N3CN(Cc4ccccc4)CSC3=C2C#N)ccc1OCc1ccccc1 (stereo unspecified) | -22 |  |
| CCCCN1C(=O)/C(=C2/C=CC=CN2C)SC1=S | -20.2 |  |
| COc1ccc(CNC(=O)C2CCN(S(C)(=O)=O)CC2)cc1 | 0.741 |  |
| CC(C)N1CCc2c(sc(NC(=O)Cc3ccccc3)c2C#N)C1 | -16.9 |  |
| Cc1cccc(NC(=O)CCn2c(=O)oc3ccccc32)c1 | 5.57 |  |
| COCCNC(=O)CN(C(=O)CCC(=O)Nc1cc(C)on1)c1ccc(C)cc1C | -22.6 |  |
| CN(C)S(=O)(=O)c1cc(C(=O)Nc2ccn(C)n2)c(Cl)cc1Cl | -0.996 |  |
| Cc1ccc(C2=C/C(=C\c3cccnc3)C(=O)O2)cc1 | 1.52 |  |
| CC(C)OC(=O)C(C#N)c1nc2ccccc2nc1N1CCN(Cc2ccccc2)CC1 (stereo unspecified) |  | 23.1 µM (active) |
| Cc1cc(Nc2ccccc2)n(C(=O)c2ccc(N)cc2)n1 | -5.11 |  |
| COc1ccc(NC(=O)C(Br)C(C)C)cc1 (stereo unspecified) | -12.5 |  |
| NC(c1csc(NC(=O)Nc2cccc(C(F)(F)F)c2)n1)C1CCCCC1 (stereo unspecified) |  | 20.6 µM (active) |
| CC(=O)N1CCCc2cc(S(=O)(=O)Nc3ccc(Cl)cc3F)ccc21 |  | 23.1 µM (active) |
| O=C(N/N=C/c1c(Cl)[nH]c2ccccc12)c1sc2ccccc2c1Cl |  | 13 µM (active) |
| O=C(CCS(=O)(=O)c1ccccc1Cl)Nc1ccc(S(=O)(=O)Nc2ncccn2)cc1 | 39 |  |
| Cc1nc2ccc(C(=O)N/N=C/c3ccc(O)cc3)cc2[nH]1 | -4.18 |  |
| COc1ccc(C(=O)NC2CC2)cc1OC1CCN(Cc2ccc(SC)cc2)CC1 | -1.42 |  |
